Assay [1] can be described thus: Nuclear factor erythroid 2-related factor 2/antioxidant responsive element (Nrf2/ARE) small molecule agonists: qHTS cell viability counter screen in human keratinocytes (AID 1919968; active means well fitted curve in the direction sought with a large enough effect in the repeat runs; an effect the other way counts as inactive or inconclusive; further: nearly all actives have a fitted effect of over 55% in size). Summed up:
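Measured as CellTiter-Fluor fluorescence, this readout tracks cytotoxicity in the same wells as the ARE-luciferase screen. HaCaT reporter cells (1,500/well) received compounds after a 5 h pre-incubation and were exposed for 23 h.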

The nature of assay [2]: Nuclear factor erythroid 2-related factor 2/antioxidant responsive element (Nrf2/ARE) small molecule agonists: luciferase reporter gene qHTS assay in human keratinocytes (AID 1919969). Further: nearly all actives have a fitted effect of over 35% in size.
For assay [3], the target named is Gonadotropin-releasing hormone receptor (Homo sapiens) (UniProt P30968). Nature of the assay: Human gonadotropin-releasing hormone receptor (GnRHR) small molecule agonists, calcium flux assay in GnRHR-HEK293 cells (AID 1920063). Further: nearly all actives have a fitted effect of over 35% in size. Summed up: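 Fluorescence kinetics (480 nm excitation, 540 nm emission; 3 min, 1 s steps) report calcium mobilisation in human GnRHR-HEK293 cells in agonist mode. Dye incubation: 1 h, 37 C.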
Chain of Gonadotropin-releasing hormone receptor (Homo sapiens) (P30968 whole entry, looked up): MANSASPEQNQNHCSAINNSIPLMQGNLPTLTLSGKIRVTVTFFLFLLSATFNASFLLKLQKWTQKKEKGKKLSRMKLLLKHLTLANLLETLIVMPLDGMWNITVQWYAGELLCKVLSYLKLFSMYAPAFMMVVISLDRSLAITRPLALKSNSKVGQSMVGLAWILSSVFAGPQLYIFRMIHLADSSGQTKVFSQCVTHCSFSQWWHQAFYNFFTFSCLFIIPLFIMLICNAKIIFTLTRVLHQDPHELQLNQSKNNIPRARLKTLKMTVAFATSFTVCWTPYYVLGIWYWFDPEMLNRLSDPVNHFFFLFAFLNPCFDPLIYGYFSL

The target in assay [4] is KiSS-1 receptor (Homo sapiens) (UniProt Q969F8). The assay can be described thus: Human kisspeptin (KISS1R) small molecule agonists, calcium flux assay in KISS1R-HEK293 cells (AID 1920064; active means well fitted curve in the direction sought with a large enough effect in the repeat runs; an effect the other way counts as inactive or inconclusive). Summed up:
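Measures KISS1R agonism through calcium-sensitive dye fluorescence in stably transfected HEK293 cells, read for 3 min after pin-tool compound delivery; 15-point titrations in triplicate.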

Assay [5] can be described thus: G protein-coupled receptor (GPCR) small molecule agonists, calcium flux assay: HEK293 wild type cell line counter screen (AID 1920065). Summed up:
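Readout: fluorescence at 480 nm excitation/540 nm emission, sampled at 1 s intervals for 3 min. Cells had been cultured 18 h, then dye-loaded 1 h at 37 C before compound or ATP addition.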
Background: A change in cytosolic calcium serves as a functional read-out for many receptors and channels.

Assay [6] in a line: p53 small molecule agonists, cell-based qHTS assay with human liver microsomes (AID 1963577).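 Further: p53 response element beta-lactamase reporter cells with liver microsomes plus NADPH.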 Summed up:
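Metabolically competent format: test substances, human liver microsomes and NADPH (both 0.5 mg/mL final) incubated with p53RE-bla cells 16 h at 37 C. Beta-lactamase reporter signal then quantified by fluorescence.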

Assay [7] in a line: p53 small molecule agonists, cell-based qHTS assay with rat liver microsomes (AID 1963578). The method in brief:
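Each plate received p53RE-bla cells, then compound, then rat liver microsomes and NADPH (both 0.5 mg/mL final). Plates were held 16 h at 37 C, and beta-lactamase activity was detected with LiveBLAzer over 2 h.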
(In general: Quantitative high-throughput screening tests each substance at several concentrations.)

A short description of assay [8]: p53 small molecule agonists, cell-based qHTS assay with human liver microsomes: qHTS cell viability counter screen (AID 1963579). Further: nearly all actives have a fitted effect of over 45% in size. Summed up:
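Tox21 library compounds, delivered from DMSO stocks, were tested on p53RE-bla cells together with 0.5 mg/mL human liver microsomes and 0.5 mg/mL NADPH (final) over 16 h at 37 C; CellTiter-Glo luminescence served as the cytotoxicity measure.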

Assay [9] can be described thus: p53 small molecule agonists, cell-based qHTS assay (AID 1963582; active means well fitted activation curve with a large enough effect in the signal ratio in the repeat runs, not every such curve was filed as active; the % refers to the signal ratio). The method in brief:
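Compounds are pin-transferred in DMSO onto p53RE-bla cells and incubated 16 h at 37 C. The B/G FRET beta-lactamase substrate is then applied for 2 h at RT and fluorescence recorded.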

The target in assay [10] is 5-hydroxytryptamine receptor 2A (Homo sapiens) (UniProt P28223). The assay can be described thus: 5-hydroxytryptamine receptor 2A (HTR2A) small molecule antagonists, cell-based qHTS assay (AID 1963586). Further: nearly all actives have a fitted effect of over 45% in size. The method in brief: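 Antagonist-mode intracellular calcium assay: DOI (4 nM) added after 5 min compound pre-incubation at room temperature to dye-loaded HTR2A-CHO cells. Fluorescence followed for 3 min, sampled every second.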
Chain of 5-hydroxytryptamine receptor 2A (Homo sapiens) (P28223 whole entry, looked up): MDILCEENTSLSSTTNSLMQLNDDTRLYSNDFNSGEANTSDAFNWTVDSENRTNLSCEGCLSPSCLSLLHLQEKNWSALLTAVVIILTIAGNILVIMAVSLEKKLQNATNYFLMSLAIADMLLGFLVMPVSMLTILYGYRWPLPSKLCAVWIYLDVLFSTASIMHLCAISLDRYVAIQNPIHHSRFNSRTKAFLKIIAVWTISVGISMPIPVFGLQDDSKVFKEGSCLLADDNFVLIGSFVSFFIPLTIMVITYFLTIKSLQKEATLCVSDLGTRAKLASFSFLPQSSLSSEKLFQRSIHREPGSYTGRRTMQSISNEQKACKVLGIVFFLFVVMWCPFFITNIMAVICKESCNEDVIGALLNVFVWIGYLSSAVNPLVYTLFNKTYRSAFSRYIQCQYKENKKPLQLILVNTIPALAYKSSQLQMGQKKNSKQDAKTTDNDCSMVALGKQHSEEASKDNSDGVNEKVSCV

For assay [11] the target is unchanged. The assay can be described thus: 5-hydroxytryptamine receptor 2A (HTR2A) small molecule agonists, cell-based qHTS assay (AID 1963587). Further: nearly all actives have a fitted effect of over 30% in size. The method in brief:
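CHO cells stably expressing human HTR2A, plated 18 h, loaded with calcium dye 1 h at 37 C. Agonist mode: compounds added and intracellular calcium fluorescence recorded kinetically for 2 min at 1 sec intervals.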

For assay [12], the target named is Muscarinic acetylcholine receptor M1 (Homo sapiens) (UniProt P11229). The assay can be described thus: Cholinergic receptor muscarinic 1 (CHRM1) small molecule antagonists, cell-based qHTS assay (AID 1963588). Further: nearly all actives have a fitted effect of over 40% in size. Further: potency means the concentration at half of the fitted maximal effect. The method in brief: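 CHRM1-CHO calcium-flux assay, antagonist mode. Cells were seeded 18 h, dye-loaded 1 h at 37 C and given compound for 5 min at RT, then acetylcholine was added at 50nM. FDSS fluorescence was read 3 min; 15 concentrations, three runs.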
Chain of Muscarinic acetylcholine receptor M1 (Homo sapiens) (P11229 whole entry, looked up): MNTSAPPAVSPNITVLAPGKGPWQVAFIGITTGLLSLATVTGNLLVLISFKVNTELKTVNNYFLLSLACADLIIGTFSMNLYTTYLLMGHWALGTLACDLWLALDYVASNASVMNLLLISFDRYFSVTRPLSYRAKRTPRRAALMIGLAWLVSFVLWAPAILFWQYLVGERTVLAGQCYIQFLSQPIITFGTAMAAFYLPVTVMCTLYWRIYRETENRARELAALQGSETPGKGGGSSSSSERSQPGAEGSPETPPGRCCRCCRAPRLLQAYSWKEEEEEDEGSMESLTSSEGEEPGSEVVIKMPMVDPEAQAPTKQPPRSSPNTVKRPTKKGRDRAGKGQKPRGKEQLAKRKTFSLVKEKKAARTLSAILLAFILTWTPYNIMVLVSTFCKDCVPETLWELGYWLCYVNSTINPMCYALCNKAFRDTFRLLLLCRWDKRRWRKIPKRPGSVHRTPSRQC

Assay [13] has the same target. The assay can be described thus: Cholinergic receptor muscarinic 1 (CHRM1) small molecule agonists, cell-based qHTS assay (AID 1963589). Further: nearly all actives have a fitted effect of over 35% in size. Summed up: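 Each compound was tested at 15 concentrations across three independent runs on dye-loaded CHO cells stably expressing human CHRM1, reading intracellular calcium fluorescence kinetically at 1 sec intervals.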
Assay [14] can be described thus: cAMP Responsive Elements (CRE) small molecule agonists, cell-based qHTS assay (AID 1963590). The method in brief: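 Cell line: CRE-bla HEK 293T; medium DMEM/10% dialyzed FBS/0.1 mM NEAA/1 mM pyruvate/25 mM HEPES; 3 h compound exposure; beta-lactamase FRET readout after 2 h substrate loading at RT.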
Assay [15] is described as follows: cAMP Responsive Elements (CRE) small molecule antagonists, cell-based qHTS assay (AID 1963591; active means well fitted inhibition curve with a large enough effect in the signal ratio in the repeat runs, not every such curve was filed as active; the % refers to the signal ratio). The method in brief: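 Inhibition of NKH477-driven (0.25 uM final) CRE-beta-lactamase signal in HEK293T cells, 3 h compound exposure at 37 °C, detected by FRET substrate fluorescence.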
Assay [16] has as its target Beta-2 adrenergic receptor (Homo sapiens) (UniProt P07550). Nature of the assay: Adrenergic beta2 receptor (ADRB2) small molecule antagonists, cell-based qHTS assay (AID 1963592). Further: series mostly up to about 92 µM; nearly all actives have a fitted effect of over 50% in size. Summed up: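 Cells (CHO, stable ADRB2 overexpression) incubated 18-20hr at 37C; compounds added from DMSO; agonist mix (1nM isoproterenol, 100uM IBMX, 25uM Ro-20-1724) added; 0.5hr RT; d2-cAMP and anti-cAMP-cryptate added; 1hr RT; 665/615 nm read.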

Assay [17] shares this target. The assay can be described thus: Adrenergic beta2 receptor (ADRB2) small molecule agonists, cell-based qHTS assay (AID 1963593).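 Further: CHO cells stably overexpressing human ADRB2.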 Summed up: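 CHO cells stably over-expressing ADRB2 were plated overnight at 37C, then dosed with compounds plus a stimulation mix containing 100uM IBMX and 25uM Ro-20-1724 for 0.5hr at room temperature. cAMP was measured by HTRF competition, 1hr.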

Assay [18] has as its target D(2) dopamine receptor (Homo sapiens) (UniProt P14416). Nature of the assay: Dopamine D2 receptor (DRD2) small molecule agonists, cell-based qHTS assay (AID 1963594). Further: nearly all actives have a fitted effect of over 35% in size. The method in brief: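 HEK293 cells stably expressing human DRD2, pre-treated with PDE inhibitor Ro20-1724 (0.1 mM final) and compound 10 min at room temperature, then stimulated with NKH477 (200nM […]) for 30 min. cAMP read by HTRF (665/620 nm).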

Assay [19] has the same target. The assay can be described thus: Dopamine D2 receptor (DRD2) small molecule antagonists, cell-based qHTS assay (AID 1963595; active means well fitted inhibition curve with a large enough effect in the signal ratio in the repeat runs, with a control signal flat; the % refers to the signal ratio). The method in brief:
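Antagonism was scored as restored cAMP in HEK293-DRD2 cells. These cells were stimulated with 200 nM NKH477 and 12 nM quinpirole for 30 min at room temperature, in the presence of 0.1 mM Ro20-1724.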

Assay [20] can be described thus: p53 small molecule agonists, cell-based qHTS assay: qHTS cell viability counter screen (AID 1963581). Further: nearly all actives have a fitted effect of over 45% in size. The method in brief:
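In the same plates used for the p53 bla reporter, HCT-116 cells given compounds for 16 h at 37 C received CellTiter-Glo; luminescence was recorded 30 min later at room temperature.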

Inconclusive results are not listed. Calls of active or inactive are those of the source. Unless noted, the call rests on the fitted dose curve.

Chain of D(2) dopamine receptor (Homo sapiens) (P14416 whole entry, looked up): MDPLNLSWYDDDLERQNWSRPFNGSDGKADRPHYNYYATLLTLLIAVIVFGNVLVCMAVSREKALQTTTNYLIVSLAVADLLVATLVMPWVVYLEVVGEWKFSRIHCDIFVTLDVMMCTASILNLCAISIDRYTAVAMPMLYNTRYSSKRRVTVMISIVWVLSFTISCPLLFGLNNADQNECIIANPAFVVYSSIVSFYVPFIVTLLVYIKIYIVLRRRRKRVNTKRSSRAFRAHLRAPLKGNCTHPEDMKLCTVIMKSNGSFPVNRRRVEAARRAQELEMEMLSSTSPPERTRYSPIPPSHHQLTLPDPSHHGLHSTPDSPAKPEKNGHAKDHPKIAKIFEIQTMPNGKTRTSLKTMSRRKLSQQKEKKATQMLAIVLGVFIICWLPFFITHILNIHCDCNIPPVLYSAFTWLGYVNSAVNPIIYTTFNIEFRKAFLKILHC
Chain of KiSS-1 receptor (Homo sapiens) (Q969F8 whole entry, looked up): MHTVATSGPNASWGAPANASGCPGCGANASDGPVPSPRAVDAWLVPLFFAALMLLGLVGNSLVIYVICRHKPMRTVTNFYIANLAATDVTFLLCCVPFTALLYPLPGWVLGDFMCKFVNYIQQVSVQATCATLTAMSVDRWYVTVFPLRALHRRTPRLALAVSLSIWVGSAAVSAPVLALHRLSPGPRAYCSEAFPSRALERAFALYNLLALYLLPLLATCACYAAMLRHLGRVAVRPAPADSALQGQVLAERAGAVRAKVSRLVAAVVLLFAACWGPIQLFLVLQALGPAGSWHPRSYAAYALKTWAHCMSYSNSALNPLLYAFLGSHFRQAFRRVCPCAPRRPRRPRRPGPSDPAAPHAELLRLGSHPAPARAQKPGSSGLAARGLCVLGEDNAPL
Chain of Beta-2 adrenergic receptor (Homo sapiens) (P07550 whole entry, looked up): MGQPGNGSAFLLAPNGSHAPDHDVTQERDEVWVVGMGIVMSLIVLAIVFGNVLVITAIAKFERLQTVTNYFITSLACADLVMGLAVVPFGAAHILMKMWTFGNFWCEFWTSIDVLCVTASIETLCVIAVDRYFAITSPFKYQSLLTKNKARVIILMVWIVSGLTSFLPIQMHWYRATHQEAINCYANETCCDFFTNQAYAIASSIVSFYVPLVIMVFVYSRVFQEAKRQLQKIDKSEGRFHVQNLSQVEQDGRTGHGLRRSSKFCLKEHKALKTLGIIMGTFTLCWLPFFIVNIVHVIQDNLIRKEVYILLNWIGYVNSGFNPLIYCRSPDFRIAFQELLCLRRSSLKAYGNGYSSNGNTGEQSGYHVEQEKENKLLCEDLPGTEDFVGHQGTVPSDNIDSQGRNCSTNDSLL

Consider `O=CC1CC1`, for which the Potency entry in assay [1], in assay [2], in [3], in [4], in assay [5] and in assay [6] was “inactive” in each case. For the same compound, the Potency result in assay [7], in assay [8], in assay [9], in assay [10], in [11] and in assay [12] was “inactive” throughout. Further, the Potency result in assay [13], in [14], in [15], in [16], in assay [17] and in [18] was “inactive” each time. Besides, the Potency entry in assay [19] was “inactive”.

Consider `CC1(C)[C@@H]2CC[C@@]1(C)[C@H](O)C2`, for which the Potency entry in assay [1], in assay [2], in [3], in assay [4], in assay [5] and in assay [6] was “inactive” throughout. The Potency entry in assay [7], in [20], in [9], in [10], in [11] and in assay [12] was “inactive” each time. Moreover, the Potency result in assay [13], in [14], in [15], in assay [16], in [17] and in [18] was “inactive” throughout. Further, in assay [19], the Potency entry was “inactive”.

For `CCC(C)(C)C1CCCCC1OC(C)=O` (stereo not drawn), the Potency entry in assay [1], in assay [2], in assay [3], in assay [4], in assay [5] and in assay [6] was “inactive” in each case. Also, the Potency result in assay [7], in [9], in assay [10], in [11], in [12] and in assay [13] was “inactive” throughout. For the same compound, the Potency entry in [14], in assay [15], in assay [16], in assay [18] and in assay [19] was “inactive” in each case.

On to `O=C(O)c1ccc(O)cc1O`, for which the Potency result in [1], in assay [2], in assay [3], in [4], in [5] and in [6] was “inactive” each time. Moreover, the Potency result in [8], in assay [20], in assay [9], in [10], in [11] and in [12] was “inactive” each time. In addition, the Potency entry in [13], in assay [14], in assay [15], in [16], in assay [17] and in assay [18] was “inactive” throughout. Besides, the Potency entry in assay [19] is “inactive”.

As to `O=C(O)/C=C/c1ccccc1`, the Potency entry in [1], in [2], in assay [3], in [4], in assay [5] and in [6] was “inactive” each time. In addition, the Potency entry in [8], in [20], in assay [9], in [10], in assay [11] and in assay [12] was “inactive” throughout. For the same compound, the Potency result in [13], in [14], in [15], in assay [16], in assay [17] and in assay [18] was “inactive” each time.

Consider `COc1ccc(C(=O)c2cccc(O)c2)c(OC)c1`, for which the Potency result in [1], in assay [2], in assay [3], in assay [4], in assay [5] and in [6] was “inactive” each time. Also, the Potency result in assay [8], in assay [20], in assay [9], in assay [10], in assay [11] and in assay [12] was “inactive” throughout. In addition, the Potency entry in [13], in [14], in [15], in assay [18] and in assay [19] was “inactive” in each case.

Regarding `CCN1C(=O)c2ccccc2C1Nc1ccc(OCCN2CCCCC2)cc1` (stereo not drawn), the Potency entry in assay [1], in assay [2], in assay [3], in assay [4], in assay [5] and in assay [6] was “inactive” each time. The Potency result in [8], in assay [20], in assay [9], in assay [10], in [11] and in assay [13] was “inactive” throughout. For the same compound, the Potency result in assay [14], in assay [15], in assay [16], in [17], in assay [18] and in assay [19] was “inactive” throughout. The Potency in assay [12] was 3.65 µM (active).
